In PubChem BioAssay:
Active and inactive are the calls of the source. Unless noted, how the calls were made is not given here.

How the values were obtained:
[1] = test system: Wnt5a (protein binding on small-molecule microarray); assay: Wnt5a binders on small-molecule microarray, primary screen, biophysical, 635/667 nm fluorescence (AID 1142); details: 635 nm fluorescence, higher = more signal;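 further: fluorescence read at 667 nm with signal to noise per printed feature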
[2] = cell viability in Huh7 cells, primary screen, cytotoxicity control for HCV replication inhibitor project, CellTiter-Glo luminescence, basal, 48 h (AID 1143); details: Huh7 HCV replicon, higher = more signal, called active from +8 up or from −8 down;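 further: Huh7 hepatoma cells carrying a hepatitis C replication reporter with no stimulus; test concentration not given here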
[3] = P. aeruginosa biofilm formation inhibitors, primary screen, PAO1 strain, BacTiter-Glo luminescence, LB-PBS (AID 1144); details: 12 h, higher = more signal
[4] = CREB reporter modulators without forskolin, primary screen, cell-based, PC12, CRE-LacZ reporter, unstimulated (AID 1145); details: no forskolin, luminescence, 4.5 h, higher = more signal, called active from +8 up or from −8 down
[5] = CREB reporter modulators under forskolin, primary screen, cell-based, PC12, CRE-LacZ reporter, forskolin-stimulated (AID 1146); details: luminescence, 4.5 h, higher = more signal, called active from +8 up or from −8 down;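 further: PC12 cells with 6xCRE LacZ reporter stimulated by forskolin 10 µM; beta-galactosidase reporter signal reflecting CREB driven transcription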
[6] = target: Streptavidin (Streptomyces avidinii) (UniProt P22629); assay: streptavidin binders on small-molecule microarray, primary screen, artefact control for SMM compound annotation, biophysical, 635/667 nm fluorescence (AID 1147); details: streptavidin binding, higher = more signal;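 further: signal reflects streptavidin binding to arrayed compounds as a control protein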
[7] = small-molecule binders of probe aInhba, primary screen, biochemical, small-molecule microarray, 635/667 nm fluorescence (AID 1148); details: higher = more signal;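 further: score merges 667nm spot fluorescence with signal-to-noise for antibody binding to printed compounds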
[8] = target: Torsin-1A (Homo sapiens) (UniProt O14656); assay: torsin A binders from cell lysate, primary screen, small-molecule microarray, wild-type, 635/667 nm (AID 1149); details: COS7 hTOR1A-WT lysate, 635 nm fluorescence, higher = more signal
[9] = target: Torsin-1A (Homo sapiens) (UniProt O14656); assay: small-molecule binders of mutant TOR1A in lysate, primary screen, cell lysate, small-molecule microarray, COS7 lysate, 635/667 nm fluorescence (AID 1150); details: COS7 hTOR1A mutant lysate, 635 nm fluorescence, higher = more signal;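 further: score pools 667 nm emission and signal to noise measuring lysate protein binding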
[10] = test system: Sonic hedgehog protein (Shh); assay: small-molecule binders of Shh protein, primary screen, biochemical, small-molecule microarray, 635/667 nm fluorescence (AID 1151); details: small-molecule microarray binding, 635 nm fluorescence; higher = more signal;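 further: Shh protein binding to compounds spotted on small-molecule microarray slides; score combines spot fluorescence intensity with signal-to-noise across triplicate slides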
[11] = E. coli DRC41 culture turbidity changes, primary screen, E. coli filamentation inducer project, strain DRC41, OD650, 48 h (AID 1152);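 further: E. coli MC1000 strain DRC41 lacking acrAB efflux pump and sulA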; details: E. coli DRC41 (acrAB sulA), higher = more signal, called active from +8 up or from −8 down
[12] = small-molecule binders of probe aLefty1, primary screen, biochemical, small-molecule microarray, 635/667 nm fluorescence (AID 1153); details: higher = more signal;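 further: score merges spot fluorescence with signal-to-noise ratio from the scanned slide images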
[13] = PSAC antagonists in infected red cells, primary screen, cell-based, P. falciparum Indochina, OD700, 1 h (AID 1154); details: P. falciparum Indochina infected RBC osmotic lysis, higher = more signal, called active from +8 up or from −8 down
[14] = PSAC antagonists in infected red cells, primary screen, cell-based, P. falciparum Indochina, OD700, 2 h (AID 1155);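 further: lysis reports solute entry through the parasite surface anion channel PSAC; channel blockers reduce lysis of infected cells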; details: P. falciparum Indochina infected erythrocytes, osmotic lysis OD700; higher = more signal, called active from +8 up or from −8 down
[15] = osmotic lysis modulators in infected erythrocytes, primary screen, PSAC antagonist project, cell-based, P. falciparum Indochina, OD700, 3 h (AID 1156); details: higher = more signal, called active from +8 up or from −8 down
[16] = PSAC antagonists in infected red cells, primary screen, cell-based, P. falciparum Indochina, OD700, 18 h (AID 1157); details: P. falciparum Indochina infected erythrocytes, osmotic lysis OD700, 18 h; higher = more signal, called active from +8 up or from −8 down
[17] = modulators of S6 phosphorylation in cells, primary screen, cell-based, A549, cytoblot, luminescence, serum-stimulated (AID 1158); details: A549 phospho-S6 cytoblot, 5 h, higher = more signal;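 further: serum-stimulated A549 lung adenocarcinoma cells; signal is phosphorylated S6 detected by cytoblot immunostaining with HRP secondary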
[18] = target: NADPH oxidase 2 (Homo sapiens) (UniProt P04839); assay: NOX2-dependent H2O2 signal modulators, primary screen, NOX inhibitor project, cell-based, HEK293-NOX2, PMA-stimulated, Amplex Red fluorescence (AID 1159); details: 45 min, higher = more signal, called active from +8 up or from −8 down; further: test concentration not given here
[19] = target: NADPH oxidase 4 (Homo sapiens) (UniProt Q9NPH5); assay: NOX4-dependent H2O2 signal modulators, primary screen, NOX inhibitor project, cell-based, HEK293-NOX4, tetracycline-induced, Amplex Red fluorescence (AID 1160); details: 45 min, higher = more signal, called active from +8 up or from −8 down
[20] = target: NADPH oxidase 5 (Homo sapiens) (UniProt Q96PH1); assay: NOX5-dependent H2O2 signal modulators, primary screen, NOX inhibitor project, cell-based, HEK293-NOX5, Amplex Red fluorescence (AID 1161); details: HEK293-NOX5, ionomycin, 45 min, higher = more signal
NADPH oxidase 5 (Homo sapiens), sequence (Q96PH1 whole entry, looked up): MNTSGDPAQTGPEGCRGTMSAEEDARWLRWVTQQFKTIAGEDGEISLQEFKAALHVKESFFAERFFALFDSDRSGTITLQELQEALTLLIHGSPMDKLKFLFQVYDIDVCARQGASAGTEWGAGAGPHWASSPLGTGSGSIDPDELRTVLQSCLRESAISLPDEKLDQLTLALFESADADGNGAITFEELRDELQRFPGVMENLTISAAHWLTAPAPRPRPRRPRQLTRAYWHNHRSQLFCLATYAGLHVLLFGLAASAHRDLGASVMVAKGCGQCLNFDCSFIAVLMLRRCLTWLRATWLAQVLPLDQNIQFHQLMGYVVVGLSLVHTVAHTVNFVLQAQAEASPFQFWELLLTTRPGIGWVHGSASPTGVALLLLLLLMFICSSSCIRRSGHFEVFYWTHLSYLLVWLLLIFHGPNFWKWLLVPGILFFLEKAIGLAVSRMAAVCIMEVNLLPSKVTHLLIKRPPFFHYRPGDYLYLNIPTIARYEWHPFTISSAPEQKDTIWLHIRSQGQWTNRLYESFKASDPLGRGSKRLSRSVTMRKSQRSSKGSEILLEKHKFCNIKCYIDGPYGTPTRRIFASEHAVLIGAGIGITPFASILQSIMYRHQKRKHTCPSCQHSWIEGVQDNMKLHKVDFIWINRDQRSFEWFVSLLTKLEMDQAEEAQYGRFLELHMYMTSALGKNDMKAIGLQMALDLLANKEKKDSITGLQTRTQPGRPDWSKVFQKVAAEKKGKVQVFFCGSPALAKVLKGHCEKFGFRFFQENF

Torsin-1A (Homo sapiens), sequence (O14656 whole entry, looked up): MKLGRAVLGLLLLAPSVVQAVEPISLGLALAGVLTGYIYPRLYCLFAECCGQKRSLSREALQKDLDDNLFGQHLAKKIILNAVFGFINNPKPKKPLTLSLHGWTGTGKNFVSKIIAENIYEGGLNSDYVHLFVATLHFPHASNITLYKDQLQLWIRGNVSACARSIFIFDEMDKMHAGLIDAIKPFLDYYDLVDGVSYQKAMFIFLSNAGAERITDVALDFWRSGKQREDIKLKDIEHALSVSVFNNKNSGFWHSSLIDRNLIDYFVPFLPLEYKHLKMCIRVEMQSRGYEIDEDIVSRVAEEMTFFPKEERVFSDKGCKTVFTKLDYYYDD
NADPH oxidase 2 (Homo sapiens), sequence (P04839 whole entry, looked up): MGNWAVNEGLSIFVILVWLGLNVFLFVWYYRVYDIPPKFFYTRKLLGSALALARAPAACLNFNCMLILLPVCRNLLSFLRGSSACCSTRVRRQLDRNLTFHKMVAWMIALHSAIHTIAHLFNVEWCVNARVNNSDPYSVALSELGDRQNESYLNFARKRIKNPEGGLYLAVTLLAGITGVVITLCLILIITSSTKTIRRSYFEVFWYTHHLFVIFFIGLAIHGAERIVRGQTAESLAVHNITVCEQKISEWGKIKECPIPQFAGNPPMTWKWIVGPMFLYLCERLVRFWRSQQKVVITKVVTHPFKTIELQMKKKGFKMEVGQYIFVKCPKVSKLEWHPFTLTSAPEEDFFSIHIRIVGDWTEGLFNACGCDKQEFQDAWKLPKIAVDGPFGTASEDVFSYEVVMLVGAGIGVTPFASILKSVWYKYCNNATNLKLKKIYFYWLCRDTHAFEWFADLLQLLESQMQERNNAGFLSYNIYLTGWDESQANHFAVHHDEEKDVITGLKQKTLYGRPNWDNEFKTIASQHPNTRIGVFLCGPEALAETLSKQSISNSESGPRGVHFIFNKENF
Streptavidin (Streptomyces avidinii), sequence (P22629 whole entry, looked up): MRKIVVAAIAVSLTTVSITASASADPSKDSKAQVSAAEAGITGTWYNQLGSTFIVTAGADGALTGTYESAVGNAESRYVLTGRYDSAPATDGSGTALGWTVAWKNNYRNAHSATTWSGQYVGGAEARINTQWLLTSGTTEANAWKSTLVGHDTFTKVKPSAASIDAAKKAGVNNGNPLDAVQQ
NADPH oxidase 4 (Homo sapiens), sequence (Q9NPH5 whole entry, looked up): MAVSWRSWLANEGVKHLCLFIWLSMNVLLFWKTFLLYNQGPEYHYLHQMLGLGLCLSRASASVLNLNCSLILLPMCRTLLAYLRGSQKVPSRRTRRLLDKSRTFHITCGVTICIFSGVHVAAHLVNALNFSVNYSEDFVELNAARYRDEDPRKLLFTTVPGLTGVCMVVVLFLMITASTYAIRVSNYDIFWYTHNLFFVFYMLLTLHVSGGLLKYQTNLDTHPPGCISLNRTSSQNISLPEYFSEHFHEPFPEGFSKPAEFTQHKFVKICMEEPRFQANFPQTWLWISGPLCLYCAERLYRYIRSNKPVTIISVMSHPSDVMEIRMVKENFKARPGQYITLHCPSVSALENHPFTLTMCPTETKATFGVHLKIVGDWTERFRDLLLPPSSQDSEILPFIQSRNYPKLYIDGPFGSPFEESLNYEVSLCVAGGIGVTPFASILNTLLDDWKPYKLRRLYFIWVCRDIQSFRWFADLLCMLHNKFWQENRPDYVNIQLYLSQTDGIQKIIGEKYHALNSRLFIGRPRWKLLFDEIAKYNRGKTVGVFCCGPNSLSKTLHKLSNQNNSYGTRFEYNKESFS

| SMILES | composite z-score [1] | z-score [2] | z-score [3] | z-score [4] | z-score [5] | composite z-score [6] | composite z-score [7] | composite z-score [8] | composite z-score [9] | composite z-score [10] | z-score [11] | composite z-score [12] | z-score [13] | z-score [14] | z-score [15] | z-score [16] | z-score [17] | z-score [18] | z-score [19] | z-score [20] |
| --- | --- | --- | --- | --- | --- | --- | --- | --- | --- | --- | --- | --- | --- | --- | --- | --- | --- | --- | --- | --- |
| OCCCc1cc[n+](Cc2cccc(OC(F)(F)F)c2)cc1 | 0.012 | -1.79 (inactive) | -0.781 (inactive) | -0.374 (inactive) | 1.69 (inactive) | 0.274 | -0.0538 | 1.03 | 1.59 | 1.82 | -0.123 (inactive) | 0.363 | 0.514 (inactive) | 0.816 (inactive) | 1.54 (inactive) | 0.916 (inactive) | 0.211 | 0.972 (inactive) | -0.285 (inactive) | 0.384 |
| COCCOC(=O)N1C(=O)[C@@]2(c3cc(C#CCCO)ccc31)[C@H](C(=O)NC[C@H](O)c1ccccc1)[C@H]1C(=O)O[C@H](c3ccccc3)[C@H](c3ccccc3)N1[C@@H]2c1ccc(OCCO)cc1 | 0.041 | -3.14 (inactive) | -1.71 (inactive) | -1.97 (inactive) | -1.18 (inactive) | 0.738 | 0.0444 | 0.269 | 0.126 | 1.85 | 1.96 (inactive) | -0.0276 | 3.45 (inactive) | 1.02 (inactive) | -0.431 (inactive) | 0.212 (inactive) | 0.568 | 1.75 (inactive) | 1.13 (inactive) | -0.0265 |
| Cc1cc(C)c(C(O)C2C=CC3C(=O)NC(=O)C3N2Nc2ccccn2)c(C)c1 (stereo not given) | -0.265 | 0.882 (inactive) | -0.644 (inactive) | -0.14 (inactive) | -0.0376 (inactive) | 0.545 | 0.0599 | -0.145 | 0.736 | -0.095 | -1.14 (inactive) | 0.469 | 1.02 (inactive) | 0.742 (inactive) | -0.0209 (inactive) | 1.07 (inactive) | -1.25 | -1.49 (inactive) | -1.33 (inactive) | -2.12 |
| O=C1C2C=CC(C(O)c3ccccn3)N(Nc3ccccc3F)C2C(=O)N1c1ccccc1 (stereo not given) | -0.0672 | 0.894 (inactive) | -0.62 (inactive) | -0.708 (inactive) | 0.901 (inactive) | 0.429 | -0.0986 | 0.456 | 0.432 | -0.461 | -0.882 (inactive) | -0.133 | 0.671 (inactive) | 0.571 (inactive) | 0.42 (inactive) | 1.19 (inactive) | -0.725 | -1.63 (inactive) | -3.57 (inactive) | -1.54 |
| Oc1ccc2cc[n+](Cc3cccc(OC(F)(F)F)c3)cc2c1 | 0.112 | 0.202 (inactive) | -0.452 (inactive) | -0.0243 (inactive) | -0.668 (inactive) | 0.1 | -0.255 | 0.0193 | -0.527 | 1.89 | 0.444 (inactive) | -0.606 | 0.0313 (inactive) | -0.0655 (inactive) | 0.621 (inactive) | -0.236 (inactive) | -0.522 | -1.93 (inactive) | -0.554 (inactive) | -0.3 |
